These results are taken from PubChem BioAssay (EPA / NIEHS).

Inconclusive results are not listed. Calls of active or inactive are those of the source. How the source made its calls, unless noted: active means hit-call score of the fitted dose curve at least 0.9, where 1 is the maximum; inconclusive means response in the unintended direction; inactive means score below 0.9.

Test [1] is described as follows: STM_H9_OrnCyssISnorm_ratio: Stemina devTOX quickPredict H9 human embryonic stem cell (hESC)-based Assay for Ornithine (ORN):Cystine (CYSS) Ratio (AID 2283714). An outline of the steps:
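UPLC-HRMS of spent media: ORN/CYSS ratio of internal-standard-normalized percentages, DMSO (0.1%) baseline. Pluripotent H9 hESCs, 72h exposure, daily re-dosing with fresh media; last 24h media collected.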

The nature of test [2]: ACEA_ER_AUC_viability: ACEA Biosciences xCELLigence Real-Time Cell Analysis on Estrogen Receptor Agonism for Viability (AID 2283782).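 Further: hit means loss of impedance signal meaning reduced cell growth or viability.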 An outline of the steps: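 Read-out: real-time electrical impedance (RT-CES) area under curve, loss of signal taken as reduced viability, normalized to DMSO baseline. T-47D cells, charcoal-stripped serum medium, compounds up to 100 uM final, continuous exposure, 80 h.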

Test [3] can be described thus: CEETOX_H295R_MTT_cell_viability: Viability Assessment in the CeeTox HT-H295R MTT Assay (AID 2283718; active means hit-call score of the fitted dose curve at least 0.9, where 1 is the maximum; inactive means score below 0.9). An outline of the steps: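 Human H295R adrenal cells, prestimulated 48 h with 10 uM forskolin, were exposed 48 h to chemicals in 0.1% DMSO. Viability was measured in the same wells by MTT (0.5 mg/ml, 4 h, 37 C), absorbance 570/650 nm, as percent of controls.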
Test [4] deals with Luciferin 4-monooxygenase (Photinus pyralis) (UniProt P08659). As to the kind of experiment: CCTE_Simmons_QuantiLum_inhib_2: CCTE's Firefly Luciferase Inhibition Assay, Simmons Lab (AID 2283767).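 On AC50: potency for inhibitors that lower luciferase luminescence relative to DMSO.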 An outline of the steps: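 First, 5 ng purified luciferase in phosphate buffer with BSA is dispensed per well. Next, test chemicals (5 nM to 87.5 uM final, 0.5% DMSO) are added and incubated 30 min at 37C in darkness. Finally, luciferin reagent is injected and luminescence read kinetically.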

Test [5] in a line: ACEA_AR_antagonist_AUC_viability: ACEA Biosciences xCELLigence Real-Time Cell Analysis on Androgen Receptor Antagonism for Viability (AID 2283776).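 Further: area under impedance growth curve at 80 h after dosing as viability; hits lower the growth signal relative to DMSO meaning cytotoxicity.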 The method, boiled down:
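22Rv1 human prostate cancer cells were seeded on electrode plates, monitored overnight, then exposed to eight 1:4 dilutions from 100 uM final. Impedance-based growth kinetics at 80 h gave an AUC viability endpoint normalized to DMSO.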

Test [6] is described as follows: ACEA_AR_agonist_AUC_viability: ACEA Biosciences xCELLigence Real-Time Cell Analysis on Androgen Receptor Agonism for Viability (AID 2283775).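 On AC50: viability read 80 hours after compound addition.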 An outline of the steps:
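22Rv1 cells; impedance growth kinetics; 8-pt 1:4 dilutions from 100 uM top final, ≤0.5% DMSO; n = 2; 80 h read; AUC viability, loss-of-signal vs DMSO.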

For test [7], the target named is AR (gene 367) (UniProt P10275). Nature of the test: ACEA_AR_antagonist_80hr: ACEA Biosciences xCELLigence Real-Time Cell Analysis on Androgen Receptor Antagonism for Proliferation (AID 2283787).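 Further: hits lower the impedance growth signal relative to DMSO.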 An outline of the steps:
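Measures real-time proliferation of 22Rv1 prostate cancer cells by electrode impedance at 80 hours after dosing. Test articles ran at eight concentrations (1:4 steps, top 100 uM final) in biological duplicate.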

Test [8] addresses AR (gene 367) (UniProt P10275). Nature of the test: ACEA_AR_agonist_80hr: ACEA Biosciences xCELLigence Real-Time Cell Analysis on Androgen Receptor Agonism for Proliferation (AID 2283783).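 Further: hits increase impedance growth signal above DMSO baseline.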 The method, boiled down: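 Impedance (RT-CES) growth signal at 80 h post-dose; 22Rv1 cells, 8-pt 1:4 series, top 100 uM final, DMSO ≤0.5%; duplicate plates; gain-of-signal fit relative to DMSO baseline.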

Sequence of Luciferin 4-monooxygenase (Photinus pyralis) (P08659 whole entry, looked up): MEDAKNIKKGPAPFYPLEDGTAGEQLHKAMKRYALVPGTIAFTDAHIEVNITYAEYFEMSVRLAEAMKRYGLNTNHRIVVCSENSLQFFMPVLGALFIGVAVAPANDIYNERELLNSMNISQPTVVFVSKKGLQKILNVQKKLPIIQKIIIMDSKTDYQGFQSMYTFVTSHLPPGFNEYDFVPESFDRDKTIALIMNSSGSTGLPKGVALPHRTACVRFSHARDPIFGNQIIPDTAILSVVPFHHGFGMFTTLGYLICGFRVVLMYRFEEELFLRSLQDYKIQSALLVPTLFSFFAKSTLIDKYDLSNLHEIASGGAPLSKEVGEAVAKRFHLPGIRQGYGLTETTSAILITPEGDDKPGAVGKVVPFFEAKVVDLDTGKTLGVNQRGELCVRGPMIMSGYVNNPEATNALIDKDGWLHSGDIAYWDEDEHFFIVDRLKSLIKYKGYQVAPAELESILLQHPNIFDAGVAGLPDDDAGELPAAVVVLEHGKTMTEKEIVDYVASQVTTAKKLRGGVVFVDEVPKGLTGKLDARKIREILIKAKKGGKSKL
Sequence of AR (gene 367) (P10275 whole entry, looked up): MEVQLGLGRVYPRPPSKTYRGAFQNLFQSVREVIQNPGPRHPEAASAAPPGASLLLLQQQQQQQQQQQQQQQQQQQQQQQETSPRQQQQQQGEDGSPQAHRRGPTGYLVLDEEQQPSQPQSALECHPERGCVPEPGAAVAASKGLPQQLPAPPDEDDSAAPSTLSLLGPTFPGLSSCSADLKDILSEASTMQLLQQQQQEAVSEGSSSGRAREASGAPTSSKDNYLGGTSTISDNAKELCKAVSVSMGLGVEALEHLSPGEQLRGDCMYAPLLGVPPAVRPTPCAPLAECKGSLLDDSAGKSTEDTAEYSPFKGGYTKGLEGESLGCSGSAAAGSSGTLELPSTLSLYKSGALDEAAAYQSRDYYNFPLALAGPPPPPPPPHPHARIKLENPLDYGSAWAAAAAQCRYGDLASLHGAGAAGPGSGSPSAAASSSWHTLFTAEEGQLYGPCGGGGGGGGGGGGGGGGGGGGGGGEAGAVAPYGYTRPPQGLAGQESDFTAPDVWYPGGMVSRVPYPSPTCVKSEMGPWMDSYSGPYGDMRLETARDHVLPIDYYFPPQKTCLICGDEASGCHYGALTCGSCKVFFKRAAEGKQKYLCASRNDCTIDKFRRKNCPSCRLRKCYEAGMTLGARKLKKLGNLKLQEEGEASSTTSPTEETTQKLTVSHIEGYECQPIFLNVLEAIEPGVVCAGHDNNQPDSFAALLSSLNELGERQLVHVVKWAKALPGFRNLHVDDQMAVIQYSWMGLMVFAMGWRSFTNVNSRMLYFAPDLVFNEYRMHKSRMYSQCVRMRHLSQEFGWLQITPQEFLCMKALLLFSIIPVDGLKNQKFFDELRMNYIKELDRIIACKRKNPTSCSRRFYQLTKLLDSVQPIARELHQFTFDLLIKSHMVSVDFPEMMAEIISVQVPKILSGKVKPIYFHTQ

On to `C=CC(C)(O)CCC=C(C)C` (centres undefined), for which the outcome in test [1] and in test [2] was inactive.

As to `CC=Cc1ccc(OCC)c(O)c1`, the result in test [3] and in test [2] was inactive.

For orientation: AC50 means the midpoint of the concentration-response curve, whichever way the signal moves. For `O=C1OC[C@H](Cc2cccc(O)c2)[C@H]1Cc1cccc(O)c1`, the compound was called inactive in test [4]. In addition, the AC50 in test [5] was 8.21 µM (active).

Regarding `CC1CC(O)CC(C)(C)C1` (centres undefined), the outcome in test [6], in test [5] and in test [2] was inactive.

In the case of `C#CC(C)(O)CC(C)C` (centres undefined), the compound was called inactive in test [6] and in test [5].

`C[Si](C)(C)O[Si](C)(C)C`: the result in test [6] and in test [5] was inactive.

For `CC(C)NCC(O)COc1ccc(CC(N)=O)cc1` (centres undefined), the compound was classed as inactive in test [4], in test [6] and in test [2].

Regarding `OCC(O)c1ccccc1` (centres undefined), the outcome in test [6], in test [5] and in test [2] was inactive.

In the case of `O=C1OC(=O)c2c(Cl)c(Cl)c(Cl)c(Cl)c21`, the outcome in test [6] and in test [5] was inactive.

For `CCCCCCC(CO)CCCC` (centres undefined), the result in test [6] and in test [5] was inactive. The AC50 in test [2] was 76.9 µM (active).

Regarding `CCCOCCO`, the compound was classed as inactive in test [6], in test [5] and in test [2].

As to `CCOC(=O)C1OC1c1ccccc1` (centres undefined), the compound was called inactive in test [6], in test [5] and in test [2].

As to `Oc1ccc2cc(SSc3ccc4cc(O)ccc4c3)ccc2c1`, the outcome in test [4] was inactive. Further, the AC50 in test [2] is 87.1 µM (active).

Turning to `Nc1ccc2cc(S(=O)(=O)O)cc(O)c2c1N=Nc1ccccc1C(F)(F)F`, the AC50 in test [4] is 51.7 µM (active). For the same compound, the compound was classed as inactive in test [5].

For `Cc1ccc(S(=O)(=O)Oc2ccc(N=Nc3ccc(-c4ccc(N=Nc5c(O)ccc6cc(S(=O)(=O)O)cc(S(=O)(=O)O)c56)c(C)c4)cc3C)cc2)cc1`, the AC50 in test [4] is 17.4 µM (active); in test [6], 7.03 µM (active); in test [5], 2.55 µM (active); in test [7] it was 5.11 µM (active). For the same compound, the compound was called inactive in test [2].

With `CCc1ccc(O)cc1`, the call in test [4], in test [6], in test [5], in test [2] and in test [7] was inactive.

For `CN1C(=O)c2ccccc2C1=O`, the call in test [6], in test [5] and in test [2] was inactive.

Regarding `CN(C)c1cccc(O)c1`, in test [4], the AC50 was 40.6 µM (active). Further, in test [5], the result was inactive.

For `Cc1cc(C)nc(NS(=O)(=O)c2ccc(N)cc2)n1`, the outcome in test [4] and in test [2] was inactive.

As to `CCCCCC(C)=O`, the result in test [6] and in test [5] was inactive.

For the compound `CCOc1ccccc1O`, the result in test [4], in test [6] and in test [2] was inactive.

Turning to `CCCC(C)=O`, the compound was called inactive in test [6], in test [5] and in test [2].

Consider `C=C(C)[C@@H]1CC=C(C)C(=O)C1`, for which the result in test [6] and in test [5] was inactive.

`C=CC(=O)OCCCC`: the call in test [6] and in test [5] was inactive.

Consider `CCCCCCCCCC(=O)OC`, for which the compound was classed as inactive in test [6].

Consider `CCC(=O)O[C@@H]1C[C@H]2CC[C@]1(C)C2(C)C`, for which the call in test [6] was inactive.

`CCOc1ccc(N=Nc2ccc(C=Cc3ccc(N=Nc4ccc(OCC)cc4)cc3S(=O)(=O)O)c(S(=O)(=O)O)c2)cc1`: the call in test [4] and in test [2] was inactive.

Regarding `O=[N+]([O-])c1ccc(O)cc1C(F)(F)F`, the results for the AC50 in test [6], in test [5] and in test [2] were 12.3 µM (active), 12.9 µM (active) and 86.6 µM (active), respectively.

Consider `OCCc1ccccc1`, for which the compound was classed as inactive in test [6], in test [5] and in test [2].

As for `O=Cc1ccccc1S(=O)(=O)O`, the AC50 in test [6] was 1.24 µM (active). The outcome in test [5] was inactive.

In the case of `Clc1ccc(C(c2ccccc2Cl)C(Cl)Cl)cc1` (centres undefined), the compound was called inactive in test [6] and in test [5]. For the same compound, in test [2], the AC50 is 29.2 µM (active).

Regarding `Nc1ccccc1[N+](=O)[O-]`, in test [6], the compound was classed as inactive.

`CCC1(C)NC(=O)NC1=O` (centres undefined): the result in test [6] and in test [5] was inactive.

`CCCCCC(C=O)=Cc1ccccc1`: the call in test [4] was inactive. Besides, in test [2], the AC50 was 80 µM (active).

For `OC[C@H]1O[C@@H]2O[C@H]3[C@H](O)[C@@H](O)[C@@H](O[C@H]4[C@H](O)[C@@H](O)[C@@H](O[C@H]5[C@H](O)[C@@H](O)[C@@H](O[C@H]6[C@H](O)[C@@H](O)[C@@H](O[C@H]7[C@H](O)[C@@H](O)[C@@H](O[C@H]8[C@H](O)[C@@H](O)[C@@H](O[C@H]9[C@H](O)[C@@H](O)[C@@H](O[C@H]1[C@H](O)[C@H]2O)O[C@@H]9CO)O[C@@H]8CO)O[C@@H]7CO)O[C@@H]6CO)O[C@@H]5CO)O[C@@H]4CO)O[C@@H]3CO`, the outcome in test [6], in test [5] and in test [2] was inactive.

Regarding `CSCCC=O`, the compound was called inactive in test [4]. In addition, the AC50 in test [2] was 85.8 µM (active).

`CCCCCCCC(=O)OCC(O)CO` (centres undefined): the result in test [6], in test [5] and in test [2] was inactive.

Consider `c1ccc(Oc2ccccc2)cc1`, for which the call in test [6] was inactive.

In the case of `CCCCCCC(C)(C)S`, the outcome in test [6] and in test [2] was inactive.

As for `CC(C)CCCCCCc1ccc(OCCOCCO)cc1`, the call in test [6], in test [5], in test [2], in test [8] and in test [7] was inactive.
